Assay results taken from article PMC7826789 (International Journal of Molecular Sciences, 2021).

Key:
[1] = tested on: IKKE
[2] = tested on: IRR
[3] = tested on: JAK1
[4] = tested on: JAK3
[5] = tested on: JNK1
[6] = tested on: JNK2

## CC(C)COC(=O)c1ccc2c(c1)/C(=C/Nc1ccc(S(N)(=O)=O)cc1)C(=O)N2 [GW416981X]
[1]
  Kinases covered: IKKE

## CNC(=O)c1c(F)cccc1Nc1nc(Nc2cc3c(cc2OC)CCN3C(=O)CN(C)C)nc2[nH]ccc12 [GSK1838705]
[2]
  Kinases covered: IRR

## CN(C)C(=O)/C(C#N)=C/c1ccc(-c2nc3cnc4[nH]ccc4c3n2C2CCCCC2)o1 [FM-381]
[3]
  Kinases covered: JAK1
[4]
  Kinases covered: JAK3

## C[C@@H]1CCN(C(=O)CO)C[C@@H]1N(C)c1ncnc2[nH]ccc12 [PFE-PKIS 34]
[4]
  Kinases covered: JAK3

## Cc1cc(NC(=O)c2cccc(NC(=O)/C=C/CN(C)C)c2)ccc1Nc1nccc(-c2cccnc2)n1 [JNK-IN-7]
[5]
  Kinases covered: JNK1
[6]
  Kinases covered: JNK2
